tim10-1 inh = growth inhibitors of tim10-1 mutant yeast, primary screen, luminescence, uHTS; AID 463190, 2010; S. cerevisiae tim10-1 ts strain growth, BacTiter-Glo, 24 h; 330,000 compounds, 2.2% hits; inhibition, % at 20 µM;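 active means inhibition of at least 40%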;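 further: mutant grown at 25 °C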
Mdm2-MdmX inh = inhibitors of human Mdm2-MdmX association, primary screen, cell-based, luminescence, split luciferase, SaOS-2, uHTS. Protein Mdm4 (Homo sapiens) + E3 ubiquitin-protein ligase Mdm2 (Homo sapiens), …. SaOS-2 split-luciferase Mdm2/MdmX complementation. inhibition, % at 8 µM. 330,000 compounds, 3% hits;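 active means inhibition of at least 50% at 8 µM in the primary screen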
Target sequence (O15151 whole entry, looked up): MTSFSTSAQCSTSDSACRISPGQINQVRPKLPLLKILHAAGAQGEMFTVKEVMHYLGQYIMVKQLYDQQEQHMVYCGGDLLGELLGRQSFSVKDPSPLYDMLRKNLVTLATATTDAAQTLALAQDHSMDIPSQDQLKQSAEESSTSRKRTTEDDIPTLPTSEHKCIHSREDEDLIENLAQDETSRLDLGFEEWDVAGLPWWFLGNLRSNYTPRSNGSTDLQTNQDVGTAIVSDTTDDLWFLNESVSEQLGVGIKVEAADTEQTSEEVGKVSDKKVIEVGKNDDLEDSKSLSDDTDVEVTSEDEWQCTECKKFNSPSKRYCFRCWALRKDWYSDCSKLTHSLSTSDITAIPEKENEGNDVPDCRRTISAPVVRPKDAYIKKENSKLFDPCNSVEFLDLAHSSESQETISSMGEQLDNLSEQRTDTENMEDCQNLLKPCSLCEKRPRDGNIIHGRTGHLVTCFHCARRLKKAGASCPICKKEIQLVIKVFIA
Target sequence (Q00987 whole entry, looked up): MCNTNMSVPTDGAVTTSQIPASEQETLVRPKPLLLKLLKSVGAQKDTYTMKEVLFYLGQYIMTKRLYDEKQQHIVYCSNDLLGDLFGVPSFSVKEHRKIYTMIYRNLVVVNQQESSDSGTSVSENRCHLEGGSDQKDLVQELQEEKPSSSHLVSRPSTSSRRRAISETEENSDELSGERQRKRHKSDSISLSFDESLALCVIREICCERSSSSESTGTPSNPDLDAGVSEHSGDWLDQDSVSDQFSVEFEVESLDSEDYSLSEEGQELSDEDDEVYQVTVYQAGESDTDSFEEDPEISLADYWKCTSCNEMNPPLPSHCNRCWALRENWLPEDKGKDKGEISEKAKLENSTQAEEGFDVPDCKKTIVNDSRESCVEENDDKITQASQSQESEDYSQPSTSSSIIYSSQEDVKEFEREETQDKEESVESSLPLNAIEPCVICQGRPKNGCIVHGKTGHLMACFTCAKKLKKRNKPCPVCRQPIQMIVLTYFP
MPTP block = mitochondrial permeability transition pore inhibitors, primary screen, biochemical, isolated mouse mitochondria, absorbance; Ca2+ swelling absorbance, 30 min; inhibition, % at 10 µM; 360,000 compounds, 1.4% hits;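 active means inhibition of 50% or more, scaled per plate between neutral and stimulator controls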
tim23-1 inh = growth inhibitors of tim23-1 mutant yeast, primary screen, luminescence, uHTS | inhibition, % at 20 µM | S. cerevisiae tim23-1 growth, BacTiter-Glo luminescence, 24 h | AID 463212, 2010 | 330,000 compounds, 1.3% hits;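 active means growth inhibition of the mutant yeast at or above 50%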;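 further: temperature-sensitive mutant grown at 25 °C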
TIM10 inh = growth inhibitors of isogenic TIM10 control yeast, primary screen, counter-screen for tim10-1 yeast inhibitor project, luminescence, uHTS; S. cerevisiae TIM10 strain growth, BacTiter-Glo luminescence, 24 h; inhibition, % at 10 µM; 330,000 compounds, 1.4% hits; AID 463195, 2010;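 active means inhibition of 40% or more at the single tested concentration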;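 further: wild-type TIM10 isogenic control strain grown at permissive 25 °C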
tim10-1 conf = growth inhibitors of tim10-1 mutant yeast, confirmation, single concentration, luminescence, S. cerevisiae | shares compounds with tim10-1 inh | S. cerevisiae tim10-1 ts strain growth, BacTiter-Glo, 24 h | inhibition, % at 20 µM | 7,400 compounds, 56% hits | AID 463213, 2010;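 active means inhibition of yeast growth at or above a set limit in either of two repeat tests at 20 µM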;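 further: tim10-1 mutant grown at permissive 25 °C to find synthetic lethal compounds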
A number is an active result; . = inactive; / = not tested or not shown. Most compounds without a hit are left out; they make up all but 6.3% or so of the library.

SMILES | tim10-1 inh | Mdm2-MdmX inh | MPTP block | tim23-1 inh | TIM10 inh | tim10-1 conf
COc1ccc(C2CCc3cc(OC)c(OC)cc3C2NC=O)cc1OC (stereo unspecified) | / | / | . | / | / | /
CN1/C(=C\C(=O)COC(=O)CN2C(=O)C3CC=CCC3C2=O)C(C)(C)c2ccccc21 (stereo unspecified) | 41.7 | . | . | . | . | .
Cc1ccnc(NC(=O)C2CCCN(c3ncnc4c3nc3n4CCCCC3)C2)c1 (stereo unspecified) | 45.0 | . | . | . | . | .
COc1cc(Cl)c(C)cc1NC(=O)CSc1ccc(NC(C)=O)cc1 | 41.8 | . | . | . | . | .
CCOCCOC(=O)c1ccc(NC(=O)C2COc3ccccc3O2)cc1 (stereo unspecified) | 41.9 | . | . | . | . | .
CSc1nc(N)nc(-c2cccs2)c1C#N | 47.5 | . | . | . | . | 36.0
CCN(C1CCCCC1)S(=O)(=O)c1cc(C)ccc1OC | 42.5 | . | . | . | . | .
O=C(Nc1nccs1)c1ccc(Br)c(S(=O)(=O)N2CCOCC2)c1 | 47.8 | . | . | . | . | 32.3
CN(Cc1cccc(C(F)(F)F)c1)C(=O)[C@H]1O[C@@H](n2ccc(N)nc2=O)[C@H](O)[C@@H]1O | / | / | . | / | / | /
CCN(CC)C(=O)c1cccc(-c2csc(C(O)c3ccc(F)c(F)c3)n2)c1 (stereo unspecified) | / | / | . | / | / | /
COc1cccc(-c2nc(=S)c3c(n2Cc2ccco2)CCCC3)c1 | 42 | . | . | . | . | 40
COc1ccccc1CNc1nc2nc3c(c(=O)n2[nH]1)CCC3 | . | . | . | . | . | /
COc1ccc(CN(C(=O)CN2C(=O)C(C)Oc3ccccc32)C2CCCC2)c(OC)c1 (stereo unspecified) | 41 | . | . | . | . | .
Cc1cccc(S(=O)(=O)c2c(N)n(/N=C/c3ccccc3)c3nc4ccccc4nc23)c1 | . | . | . | . | . | /
COC(=O)c1ccccc1NC(=O)CSc1nc(O)cc(=O)n1C1CCCC1 | 46 | . | . | . | . | .
CN1CCN(c2ccccc2/C=C2/C(=O)Nc3ccccc32)CC1 | . | . | . | . | . | /
Cc1cc(C)cc(C(O)c2ncc(-c3ccccc3F)[nH]2)c1 (stereo unspecified) | / | / | . | / | / | /
Cc1ccn2c(NC(C)(C)C)c(-c3cccs3)nc2c1 | 44.3 | . | . | . | . | .
Cc1c(C)c2ccc(Oc3ccc([N+](=O)[O-])cc3C(F)(F)F)c(C)c2oc1=O | 40.3 | . | . | . | . | .
COc1ccc(CN2C(=O)CSCC2(C)C(=O)Nc2ccc3c(c2)OCCO3)cc1 (stereo unspecified) | / | / | . | / | / | /
O=C(NCCN1C(=O)S/C(=C/c2cccnc2)C1=O)c1cccs1 | 44 | . | . | . | . | .
CCc1nc2c(OCc3ccc(Cl)cc3)cccn2c1N(C=O)Cc1ccccc1 | / | / | . | / | / | /
COc1cccc(CN2CCC(C)(Oc3cccc(Cl)c3)C2)c1OC (stereo unspecified) | / | / | . | / | / | /
CCOc1ccc(/C=N/n2cc(-c3ccccc3)[nH]c2=S)cc1 | 42 | . | . | . | . | .
Cc1ccccc1C(=O)N1CCN(c2ccc(NC(=O)c3ccc4c(c3)OCO4)cc2)CC1 | 43.7 | . | . | . | . | 29.2
SMILES | tim10-1 inh | Mdm2-MdmX inh | MPTP block | tim23-1 inh | TIM10 inh | tim10-1 conf
COC(=O)[C@H]1C[C@@]2(O)CN(S(=O)(=O)c3ccc(C)cc3)C[C@@]2(OC(=O)NCc2ccco2)C[C@H]1C(=O)OC | / | / | . | / | / | /
CCOC(=O)C1(CCOc2ccccc2)CCN(Cc2ccncc2)CC1 | . | . | . | . | . | /
CCN(CC)C(=O)N1CCc2ccccc2C1CN1C(=O)c2ccccc2C1=O (stereo unspecified) | 48.3 | . | . | . | . | .
CCc1cc2c(=O)n(Cc3ccco3)c(SCC(=O)NCC3CCCO3)nc2s1 (stereo unspecified) | . | . | . | . | . | /
O=C(CSc1nc2sc3c(c2c(=O)n1-c1ccccc1)CCCC3)N/N=C/c1ccccc1C(=O)O | . | . | . | . | . | /
O=C(CC(C(=O)N1CCc2ccccc21)n1ccnc1)N1CCc2ccccc2C1 (stereo unspecified) | 40 | . | . | . | . | 35
Cc1[nH]c2ccc(F)cc2c1CCN(Cc1ccncc1)C(=S)Nc1ccc(F)cc1 | 42 | . | . | . | . | .
O=C(c1noc2c1CCc1ccccc1-2)N1CCCc2ccccc21 | 41.7 | . | . | . | . | .
COc1cccc(C2C3=C(CC(C)(C)CC3=O)Nc3cc4c(cc32)OCO4)c1 (stereo unspecified) | 44 | . | . | . | . | .
Clc1nc(-c2ccccc2)cc(-c2ccccc2)n1 | 43 | . | . | . | . | .
CN(C)S(=O)(=O)c1cc(NC(=O)c2cc(=O)c3ccccc3o2)ccc1Cl | . | . | . | . | . | /
Cc1ccc(CN2C3=NCCCN3c3ccccc32)cc1 | . | . | . | . | . | /
N#Cc1ccc(/C=C/C(=O)c2ccccc2)cc1 | 48 | . | . | . | . | 43
CN1/C(=C/C2CC(=O)N(c3cccc4ccccc34)C2=O)C(C)(C)c2ccccc21 (stereo unspecified) | 50.7 | . | . | . | . | 39.0
O=C1C2Sc3[nH]c(=O)sc3C(c3ccccc3)C2C(=O)N1c1ccc(Cl)cc1 (stereo unspecified) | 42.1 | . | . | . | . | .
CCCCC(=O)N(C)c1c(C)nc2ccc(C(=O)N3CCN(c4ccccc4)CC3)cn12 | / | / | . | / | / | /
CS(=O)(=O)NCCCNc1ccc(C(F)(F)F)cc1[N+](=O)[O-] | . | . | . | . | . | /
Oc1cc(Nc2ccncc2)cc2cccnc12 | . | . | . | . | . | /
CC(C)NC(=O)CSc1nc(-c2cccs2)cc(-c2ccccc2)c1C#N | . | . | . | . | . | /
CCOc1ccc(CN(C)C(=O)c2cccc(S(=O)(=O)Nc3ccccc3OC)c2)cc1OC | / | / | . | / | / | /
CCCN(CCC)CCNS(=O)(=O)c1ccc2c(c1)CCN2C(=O)C1CCC1 | . | . | . | . | . | /
COc1ccc2c(CC(=O)NCCN3C(=O)S/C(=C\c4cccnc4)C3=O)coc2c1 | 50 | . | . | . | . | .
Cc1cc(Cl)ccc1OC(C)C(=O)N1CCCN(C(=O)C(C)Oc2ccc(Cl)cc2C)CC1 (stereo unspecified) | 43.8 | . | . | . | . | .
CCCCC(=O)NC(c1ccc(OC)cc1)c1ccc2cccnc2c1O (stereo unspecified) | / | / | . | / | / | /
COc1ccc(-c2sc3ccccc3c2C#Cc2cncn2C)cc1 | . | . | . | . | . | /
SMILES | tim10-1 inh | Mdm2-MdmX inh | MPTP block | tim23-1 inh | TIM10 inh | tim10-1 conf
CCOC(=O)[C@]12CCCC=C1N(Cc1ccco1)C(=O)[C@H](CC(=O)NCC1CCCCC1)C2 | / | / | . | / | / | /
CCOC(=O)c1c(CSc2ccc(C)cc2)n(C)c2cc(Br)c(O)c(CN(C)C)c12 | 41.2 | . | . | . | . | 44.1
Fc1cccc(Cl)c1C1SCc2nc3ccccc3n21 (stereo unspecified) | / | / | . | / | / | /
CC(CNC(=O)CCc1nnc(CCC2CCCCC2)o1)c1ccccc1 (stereo unspecified) | . | . | . | . | . | 33.5
CCN(CC)CCNCc1cc(Cl)c(OCC(=O)Nc2ccccc2)c(OC)c1 | . | . | . | . | . | /
Brc1ccc(Oc2nnnn2-c2ccccc2)cc1 | 43.7 | . | . | . | . | 35.2
CC(C)n1nnnc1C1c2ccccc2C(=O)N1Cc1ccco1 (stereo unspecified) | / | / | . | / | / | /
